# VDR inh – inhibitors of human vitamin D receptor | VDR-SRC2-3 peptide fluorescence polarization, 2 h | Potency, µM, without a hit: max response, negative = inhibition, hits mostly inhibitors | 400,000 compounds, 0.93% hits | AID 504847; further: on the % scale 0 is the no-effect control and ±100 the full control effect
#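 VDR–SRC2-3 interaction, FP format. Cmpds 23 nl via pintool, brief spin, 2 h ambient incubation.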
# BAZ2B block – inhibitors of human BAZ2B bromodomain. Q9UIF8. 360,000 compounds, 4.4% hits. Potency, µM (top dose mostly 114 µM), inactives show top-dose activity change, negative = inhibition, hits mostly inhibitors. AlphaScreen BAZ2B-H3K14Ac peptide displacement; further: on the % scale 0 is the no-effect control and ±100 the full control effect; nearly all actives have a fitted effect of over 60% in size
# Target sequence (Q9UIF8 whole entry, looked up): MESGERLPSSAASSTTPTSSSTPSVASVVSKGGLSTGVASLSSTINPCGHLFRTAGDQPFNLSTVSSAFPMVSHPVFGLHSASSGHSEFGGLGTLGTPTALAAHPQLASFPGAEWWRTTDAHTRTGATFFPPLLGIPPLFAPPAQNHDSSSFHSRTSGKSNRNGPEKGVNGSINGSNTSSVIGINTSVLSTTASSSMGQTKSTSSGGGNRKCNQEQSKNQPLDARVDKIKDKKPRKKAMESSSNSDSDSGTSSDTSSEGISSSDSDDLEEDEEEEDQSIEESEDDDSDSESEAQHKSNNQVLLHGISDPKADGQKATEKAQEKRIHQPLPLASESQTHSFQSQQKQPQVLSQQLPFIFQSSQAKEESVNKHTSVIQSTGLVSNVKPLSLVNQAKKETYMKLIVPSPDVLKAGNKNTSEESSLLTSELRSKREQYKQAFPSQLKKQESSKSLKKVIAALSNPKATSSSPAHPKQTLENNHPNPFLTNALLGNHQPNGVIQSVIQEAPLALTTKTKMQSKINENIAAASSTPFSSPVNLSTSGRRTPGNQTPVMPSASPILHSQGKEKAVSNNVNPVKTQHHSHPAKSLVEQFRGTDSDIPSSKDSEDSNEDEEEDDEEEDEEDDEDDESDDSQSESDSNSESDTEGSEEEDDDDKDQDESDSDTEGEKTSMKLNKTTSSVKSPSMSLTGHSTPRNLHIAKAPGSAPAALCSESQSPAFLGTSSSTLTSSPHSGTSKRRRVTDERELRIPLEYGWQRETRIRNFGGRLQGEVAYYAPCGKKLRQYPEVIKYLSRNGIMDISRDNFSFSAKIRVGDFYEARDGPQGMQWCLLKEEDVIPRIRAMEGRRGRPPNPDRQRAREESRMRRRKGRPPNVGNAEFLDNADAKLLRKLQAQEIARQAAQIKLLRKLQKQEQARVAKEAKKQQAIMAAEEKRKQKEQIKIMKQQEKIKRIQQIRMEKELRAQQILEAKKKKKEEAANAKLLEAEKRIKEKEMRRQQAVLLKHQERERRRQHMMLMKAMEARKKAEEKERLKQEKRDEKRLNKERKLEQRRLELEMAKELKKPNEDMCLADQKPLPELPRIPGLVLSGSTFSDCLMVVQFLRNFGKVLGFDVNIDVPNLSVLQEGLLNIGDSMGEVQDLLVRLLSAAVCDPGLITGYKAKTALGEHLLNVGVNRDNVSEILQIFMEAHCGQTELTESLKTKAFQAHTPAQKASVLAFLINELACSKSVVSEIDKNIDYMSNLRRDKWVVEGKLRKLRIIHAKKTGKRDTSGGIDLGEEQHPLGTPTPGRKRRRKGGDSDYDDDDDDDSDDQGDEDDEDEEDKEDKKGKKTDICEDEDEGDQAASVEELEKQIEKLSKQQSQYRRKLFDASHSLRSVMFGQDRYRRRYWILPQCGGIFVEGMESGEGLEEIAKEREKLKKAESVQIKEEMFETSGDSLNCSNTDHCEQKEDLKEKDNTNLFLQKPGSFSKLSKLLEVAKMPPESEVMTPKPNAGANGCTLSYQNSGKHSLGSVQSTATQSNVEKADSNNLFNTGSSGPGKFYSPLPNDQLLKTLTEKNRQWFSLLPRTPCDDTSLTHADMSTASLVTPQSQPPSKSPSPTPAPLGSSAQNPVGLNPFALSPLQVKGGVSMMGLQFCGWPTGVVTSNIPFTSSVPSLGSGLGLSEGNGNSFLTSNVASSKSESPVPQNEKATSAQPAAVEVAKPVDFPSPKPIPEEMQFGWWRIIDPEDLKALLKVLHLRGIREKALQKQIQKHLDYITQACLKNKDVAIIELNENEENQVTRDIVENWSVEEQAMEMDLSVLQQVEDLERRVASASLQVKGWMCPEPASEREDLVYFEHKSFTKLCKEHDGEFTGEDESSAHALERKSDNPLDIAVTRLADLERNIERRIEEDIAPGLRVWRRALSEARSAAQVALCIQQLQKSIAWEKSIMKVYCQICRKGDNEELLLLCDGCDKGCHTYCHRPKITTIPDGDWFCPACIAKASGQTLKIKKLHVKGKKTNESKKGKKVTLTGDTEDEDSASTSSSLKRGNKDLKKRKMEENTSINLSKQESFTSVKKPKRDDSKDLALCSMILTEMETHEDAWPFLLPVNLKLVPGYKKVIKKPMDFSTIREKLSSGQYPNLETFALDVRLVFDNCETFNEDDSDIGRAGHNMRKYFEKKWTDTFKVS
#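 Complex of BAZ2B and biotin-H3K14Ac (50 nM apiece) forms over 30 min at RT, then faces library compounds up to 110 uM for another 30 min; AlphaScreen beads added, 20 min dark incubation, luminescence read.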
# PLK1 PBD inh – blocks phosphopeptide binding to human PLK1 polo-box domain | Potency, µM, for inactives: max response, negative = inhibition, usual class: inhibitors | Plk1 PBD binding of FITC phosphopeptide, fluorescence polarization | 360,000 compounds, 2.8% hits | P53350; further: series mostly up to about 57 µM; on the % scale 0 is the no-effect control and ±100 the full control effect; nearly all actives have a fitted effect of over 65% in size
# HP1b chromo inh – inhibitors of HP1-beta chromodomain binding to methylated histone tails; P83916; AlphaScreen HP1-beta / biotin-H3K9me3 peptide binding; Potency, µM (doses to about 114 µM), without a hit: at the top dose activity change, negative = inhibition, most hits filed as inhibitors; 390,000 compounds, 0.56% hits; further: nearly all actives have a fitted effect of over 70% in size
#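 Compound inhibition of the preformed complex between 50 nM HP1-beta and 50 nM biotinylated H3K9me3 peptide was read by AlphaScreen. Buffer was PBS pH 7.4 with 0.01% Tween-20. Incubations ran 30 min at room temperature, with 10 ug/mL donor/acceptor beads.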
# JMJD2A Tudor – inhibitors of human JMJD2A Tudor domain. O75164. AlphaScreen JMJD2A-Tudor / H3K4me3 peptide binding. Potency, µM (doses to about 114 µM), for the others: at the top dose activity change, negative = inhibition, usual class: inhibitors. 390,000 compounds, 4.4% hits. AID 504339; further: on the % scale 0 is the no-effect control and ±100 the full control effect; nearly all actives have a fitted effect of over 50% in size
# L3MBTL1 inh – blocks human L3MBTL1; AlphaScreen L3MBTL1–H3K9me1 peptide binding; Potency, µM (top dose mostly 57.1 µM), for inactives: top-dose activity, negative = inhibition, hits mostly inhibitors; 230,000 compounds, 0.66% hits; further: on the % scale 0 is the no-effect control and ±100 the full control effect; nearly all actives have a fitted effect of over 60% in size
#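 L3MBTL1 50 nM + b-AHA-H3(1-15)K9me1 75 nM, 30 min RT; compound added, 30 min RT; streptavidin donor/Ni-chelate acceptor beads 10 ug/mL each final, 30 min RT dark; AlphaScreen read.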
# * = called active by the depositor; ? = inconclusive; · = not tested or not shown; ! = not confirmed by another sample; [ ] = remark or other dose. A selection: hits, their analogues and other compounds. The true share with any hit is near 6.9%. The call rests on the fitted dose curve; in most records, active means well fitted curve in the direction sought with a large enough effect; inconclusive means small, poorly fitted or top-dose-only effect, or another doubt; inactive means no such curve, though single readings can be large; an effect the other way counts as inactive or inconclusive. Potency means the concentration at half of the fitted maximal effect.
SMILES,VDR inh,BAZ2B block,PLK1 PBD inh,HP1b chromo inh,JMJD2A Tudor,L3MBTL1 inh
Cn1c(Cl)cnc1C1CC(=O)c2cc(Cl)ccc2O1 (stereo unspecified),79µM*,?,-3%,3%,-22%,-3%
CN(C)c1ccc(/C=N/N2C(=O)c3ccccc3C2=O)cc1,26%,4%,-17%,18%,-3%,·
Cc1ccccc1C(=O)Nc1cccc(C(=O)N/N=C/c2cc(Cl)cc([N+](=O)[O-])c2O)c1,-2%,22µM*,-25%,?,50µM*,·
CCc1ccc(NC(=O)Cn2ncc3c4ccccc4n(C)c3c2=O)cc1,?,-12%,24µM*,-14%,-5%[11.4 µM],-3%
Cc1ccc(OCC(=O)Nc2ccc(N3CCCC3)cc2)cc1C,-12%,28µM*,-7%,?,32µM*,-24%
O=C(CSc1nc(-c2cccs2)nc2cc(=O)[nH]n12)Nc1cccc(C(F)(F)F)c1,-6%,50µM*,·,33%,-19%,·
NC(=S)n1[nH]c(-c2ccc([N+](=O)[O-])cc2)c(N=Nc2ccc(Cl)cc2)c1=O,-11%,5.6µM*,?,8%,63µM*,?
O=S(O)CO,-1%,·,·,·,·,·
Nc1nnnn1/N=C/c1cc(Cl)cc(Cl)c1O,-19%,-3%,12µM*,16%,40µM*,0%
COc1cc(N)c2ncsc2c1,-10%,·,-4%,5%,?,·
COc1cc2nc(/C=C/c3ccc(N(C)C)cc3)sc2cc1SC,-6%,22µM*,27%,?,25µM*,?
CC(c1ccncc1)C(C)c1ccncc1 (stereo unspecified),-16%,-5%,-12%,25%,-21%,0%
Cc1nn(-c2ccccn2)c2nc(-c3cccs3)cc(C(=O)N3CCOCC3)c12,?,15%,12µM*,-10%,?,0%
COc1ccc(CNS(=O)(=O)c2ccc(N3CCCC3)cc2Br)cc1,?,·,24µM*,51%,?,-4%
CC(C)CC(NC(=O)OC(C)(C)C)C(=O)NCc1ccccc1 (stereo unspecified),16%,-4%,-22%,39%,-12%[11.4 µM],-7%
CSc1cccc(NC(=O)c2nnn(CC(=O)Nc3cc(C)cc(C)c3)c2N)c1,?,-16%,13µM*,13%,14µM*,·
CCc1c(C(C)S(=O)(=O)c2ccc(C)cc2)[nH]c(=O)n1-c1ccc(C)cc1 (stereo unspecified),?,-21%,27µM*,24%,-29%,·
COc1cccc2c(C)cc3nnc(SCC(=O)Nc4ccc(C)cc4)n3c12,1%,-9%,·,27%,-17%,·
Nc1nc(CN2CCN(c3ccccc3F)CC2)nc(N2CCCc3ccccc32)n1,-15%,50µM*,-6%,3%,?,-4%
Cc1ccccc1CN(CC(=O)Nc1cccc([N+](=O)[O-])c1)S(=O)(=O)c1ccc(Cl)cc1,12%,-9%,-9%,-4%,-32%,-15%
CCC(C)Nc1nc(-c2c[nH]c3ccccc23)cs1 (stereo unspecified),?,25µM*,-22%,?,35µM*,·
OCC1OC(Oc2cccc3ccccc23)C(O)C(O)C1O (stereo unspecified),4%,7%,-1%,24%,11%,·
COc1ccc(C(=O)CSc2nc(=O)n3ccc(C)cc3n2)cc1,·,·,3%,·,·,·
COc1ccc(C2=CSC3=NNC4(CCCCC4)NN23)cc1,-26%,?,-15%,?,-34%,-8%
COc1cccc(NC(=O)CSc2nc(O)c(C)c(=O)n2-c2ccc(C)cc2)c1,?,-20%,?,0%,79µM*,·
SMILES,VDR inh,BAZ2B block,PLK1 PBD inh,HP1b chromo inh,JMJD2A Tudor,L3MBTL1 inh
CCOC(=O)c1cc(-c2cccnc2)nn1-c1ccccc1C,?,-9%,27µM*,-4%,-10%[11.4 µM],3%
CCCOc1ccc(CN(C(=O)c2nc(SC(C)C)ncc2Cl)C2CCS(=O)(=O)C2)cc1 (stereo unspecified),15%,-25%,·,14%,?,·
Oc1c(CN2CCOCC2)cc(-c2ccccc2)cc1CN1CCOCC1,-7%,-37%,-3%,21%,-25%,-5%
CCc1oc(C(=O)O)cc1CN(CC)CC,-4%,-19%,-8%,-2%,32µM*,·
CCC(=O)N1c2ccc(S(=O)(=O)CCC(=O)NCc3ccc4c(c3)OCO4)cc2CC1C (stereo unspecified),?,-6%,24µM*,-5%,50µM*,-2%
c1cc2c3c(cccc3c1)NC(c1ccc3c(c1)OCO3)N2,?,40µM*,?,?,40µM*,·
O=C(O)c1ccc(N2C(=O)CC(SC(=Nc3ccccc3)Nc3ccccc3)C2=O)cc1 (stereo unspecified),-3%,-5%,0%,21%,-15%,8%
CN(C)C(=O)N1CCC(C(=O)NCC2CCCO2)CC1 (stereo unspecified),3%,-4%,2%,35%,-12%,-10%
CC1(C)CC(=O)C(C=NCCO)=C(O)C1,-16%,1%,27µM*,-6%,?,3%
COc1ccc(-c2sc(Nc3ccccc3)n[n+]2-c2ccc(F)cc2)cc1Br,-11%,-12%,?,7%,?,-3%
NS(=O)(=O)c1ccc(CCNC(=O)CSc2ccccc2)cc1,-21%,10%,?,41%,-4%[11.4 µM],8%
CCC1=Nc2cc(C(=O)N3CCCCC3)ccc2Sc2ccc(C)cc21,-7%,-32%,-12%,0%,?,·
Cn1c(=O)c2c([nH]c(=O)n2Cc2ccc(Cl)cc2Cl)n(C)c1=O,-11%,3%,·,52%,4%,·
CCOc1ccc(CNC(=O)Cn2cc3c(n2)-c2c(oc(C(=O)N4CCOCC4)c2C)CC3)cc1,-3%,?,·,27%,56µM*,·
Cn1c(Sc2ccc(C(=O)O)cc2[N+](=O)[O-])nnc1-c1ccccc1,79µM*,-13%,4.2µM*,-2%,28µM*,13%
COCCNC(=O)/C(C#N)=C/c1c(F)cccc1Cl,-9%,2%,-12%,3%,-8%,5%
CCOc1ccc(NCc2cccn2-c2nnc(N3CCC(C(=O)NCCCN4CCCCC4CC)CC3)s2)cc1 (stereo unspecified),0%,?,-2%,-17%[57 µM],28µM*,·
Fc1ccc(CN2CCN(c3ncccn3)CC2)c(F)c1,-2%,4%,1%,-24%,18µM*,-1%
O=C(COc1ccc(S(=O)(=O)N2CCOCC2)cc1)NCCc1ccc(Cl)cc1,·,·,8%,·,·,·
COc1ccc(C(NC(=O)/C=C\c2ccco2)c2ccc(OC)c(OC)c2)cc1 (stereo unspecified),-14%,-33%,?,-40%,50µM*,-25%
CCOC(=O)c1cc2c(nc1N)CCCC2,-5%,-2%,-15%,30%,1%,5%
COC(=O)C[C@H]1C[C@H]2c3cc(NS(=O)(=O)c4ccc(OC)cc4)ccc3O[C@H]2[C@H](CO)O1,·,·,-7%,·,·,·
CC(C)(C)C(=O)Nc1nc(=S)ss1,?,-9%,?,-20%,-20%,·
